In the library only some 1.2% were active in any assay of this set; here they are far more common.
CIT2 TOR yeast: yeast TOR pathway CIT2-GFP modulation; 320,000 compounds, 0.065% hits; GFP response vs DMSO, % at 10 µM; S. cerevisiae CIT2-GFP strain, flow cytometry, 3 h; 100 means same as DMSO wells; AID 2029;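 active = GFP response relative to DMSO above a set limit, near the screen mean plus 3 SD, cut at about 150% in these data; inconclusive = Fewer than 70 cells measured for a yeast strain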;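 also: ratio of well median GFP fluorescence to mean of DMSO wells on the plate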
AGP1 TOR yeast: yeast TOR pathway AGP1-GFP modulation; S. cerevisiae AGP1-GFP multiplex flow cytometry, 3 h; GFP as percent of DMSO wells; GFP response vs DMSO, % at 10 µM; 320,000 compounds, 0.02% hits; AID 2066;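 active = GFP response relative to DMSO above a set limit, near screen average plus 3 SD, cut at about 150% in these data; inconclusive = fewer than 70 cells counted for the yeast strain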;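 also: median GFP channel fluorescence of the gated AGP1 strain per well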
Pemphigus Ab inh: blocks pemphigus antibody binding to human desmoglein-3 | DSG3-coupled beads, scFv-anti-DSG3-GFP binding, flow cytometry; active compounds read low | binding (percent of control), % at 10 µM | 310,000 compounds, 0.48% hits | P32926;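 active = binding more than 3 SD below its plate's average and above zero; inconclusive = below that plate limit but binding exactly zero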;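 also: hits lower antibody fragment binding to DSG3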
Target sequence (P32926 whole entry, looked up, the tested form may be a part): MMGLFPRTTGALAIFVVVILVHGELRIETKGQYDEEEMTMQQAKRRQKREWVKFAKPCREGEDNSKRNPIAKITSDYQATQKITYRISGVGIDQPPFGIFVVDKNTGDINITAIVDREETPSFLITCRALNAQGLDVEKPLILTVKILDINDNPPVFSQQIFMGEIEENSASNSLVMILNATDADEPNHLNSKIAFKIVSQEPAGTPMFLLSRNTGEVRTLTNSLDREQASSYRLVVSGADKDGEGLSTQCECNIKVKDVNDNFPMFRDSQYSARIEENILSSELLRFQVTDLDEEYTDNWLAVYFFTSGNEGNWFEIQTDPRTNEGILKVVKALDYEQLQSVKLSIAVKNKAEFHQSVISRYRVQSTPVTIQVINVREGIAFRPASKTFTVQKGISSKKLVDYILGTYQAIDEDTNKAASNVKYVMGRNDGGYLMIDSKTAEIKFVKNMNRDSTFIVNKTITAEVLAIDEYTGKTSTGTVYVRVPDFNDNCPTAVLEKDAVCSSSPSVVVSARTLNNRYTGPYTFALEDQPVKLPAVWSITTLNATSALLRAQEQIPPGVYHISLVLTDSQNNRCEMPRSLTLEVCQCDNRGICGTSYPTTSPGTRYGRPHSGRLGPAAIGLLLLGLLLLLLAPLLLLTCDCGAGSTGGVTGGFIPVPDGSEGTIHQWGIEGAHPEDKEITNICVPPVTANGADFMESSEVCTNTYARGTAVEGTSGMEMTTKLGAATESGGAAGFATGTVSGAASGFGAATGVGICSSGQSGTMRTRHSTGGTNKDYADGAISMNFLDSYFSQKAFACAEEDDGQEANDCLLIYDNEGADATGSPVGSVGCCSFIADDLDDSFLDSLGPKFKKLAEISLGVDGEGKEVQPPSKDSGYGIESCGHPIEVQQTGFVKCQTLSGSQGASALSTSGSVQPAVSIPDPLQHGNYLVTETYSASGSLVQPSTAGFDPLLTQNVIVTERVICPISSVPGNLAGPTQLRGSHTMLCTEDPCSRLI
LAP4-GFP MLPCN: yeast TOR pathway LAP4-GFP modulation | 320,000 compounds, 0.34% hits | S. cerevisiae LAP4-GFP multiplex, flow cytometry GFP, 3 h; median GFP as percent of DMSO wells | AID 2023 | GFP response vs DMSO, % at 10 µM;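 active = GFP response vs DMSO above a set limit, about the screen mean plus 3 SD, cut at about 150% in these data; inconclusive = under 70 cell events counted for the yeast strain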
RPL19A-GFP yeast: modulators of TOR pathway RPL19A-GFP in S. cerevisiae. S. cerevisiae RPL19A-GFP strain, flow cytometry, 3 h; active compounds read low. percent response vs DMSO, % at 10 µM. 330,000 compounds, 0.3% hits. AID 2025;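 active = percent response vs DMSO below 50%; inconclusive = fewer than 70 events counted for the yeast strain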;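 also: median channel GFP fluorescence of the barcoded RPL19A-GFP strain; ratio of sample median GFP to plate DMSO average so 100% = DMSO; lower means less RPL19A-GFP as with rapamycin TOR inhibition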
MEP2-GFP yeast: modulators of TOR pathway MEP2-GFP in S. cerevisiae. 330,000 compounds, 0.51% hits. S. cerevisiae MEP2-GFP strain, flow cytometry GFP, 3 h; 100% = DMSO control level. GFP response vs DMSO, % at 10 µM;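 active = GFP response versus DMSO above a set limit, roughly screen mean plus 3 SD, cut at about 180% in these data; inconclusive = fewer than 70 cells counted for a yeast strain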;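 also: median GFP fluorescence of the barcode-gated MEP2-GFP cells per well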
* marks the source's active call; other numbers are inactive results; ? = inconclusive; / = no result shown; [ ] = remark or other dose.

SMILES	CIT2 TOR yeast	AGP1 TOR yeast	Pemphigus Ab inh	LAP4-GFP MLPCN	RPL19A-GFP yeast	MEP2-GFP yeast
CCn1c(CCC(=O)Nc2nc3c(s2)CCCC3)nc2cc(S(=O)(=O)N(C)C)ccc21	?	?	117	75	37*[may fluoresce violet]	250*[may fluoresce violet]
O=C(Cc1ccccc1)Nc1ccc(NC(=O)c2cccs2)cc1Cl	99	94	72*	89	105	103
CC(=O)Nc1ccc(NC(=O)CSc2nnnn2-c2ccc(F)cc2)cc1	?	15	61*	78	59	194*[may fluoresce violet]
NC(=O)c1cc2ccccc2oc1=NCc1ccccc1	87	99	/	114	95	97
CNC(=O)CSc1cnc2ccccc2n1	106	95	113	93	107	103
Cc1ccc(C(=O)O)cc1S(=O)(=O)N1CCSCC1	?	?	106	105	43*[may fluoresce violet]	306*[may fluoresce violet]
CCN(C(=O)c1cccc(S(=O)(=O)N(C)C)c1)C12CC3CC(CC(C3)C1)C2	97	99	95	93	105	90
O=C(Cc1ccccc1)Nc1ccc(NC(=O)c2cccs2)c(Cl)c1	111	107	96	101	114	110
O=C(COC(=O)C1=COCCO1)Nc1ccc([N+](=O)[O-])cc1C(F)(F)F	90	99	96	99	98	99
O=C(CSc1nnc(-c2ccccc2)o1)c1ccc2c(c1)OCCO2	?	?	?	83	/	297*[may fluoresce violet]
Cc1cc(NC(=O)c2ccno2)no1	156*[may fluoresce green]	113	102	107	92	112
Cc1ccc2c(c1)/C(=C/c1ccccc1C)C(=O)N2	84	88	98	102	91	95
CCOc1ccc(NC(=O)CSc2nnc(C)n2CC)cc1	108	111	78*	82	108	103
CCOC(=O)N1CCN(C(=O)COC(=O)CSc2ccc([N+](=O)[O-])cc2)CC1	98	103	105	100	95	102
COc1ccccc1NC(=O)COC(=O)c1ccc([N+](=O)[O-])s1	?	10	124	53	21*[may fluoresce violet]	105
CCCc1cc(=O)n(-c2nc3ccccc3s2)[nH]1	92	93	94	159*	91	90
O=C(NCC(c1cccnc1)N1CCOCC1)Nc1ccccc1 (configuration not stated)	?	?	105	78	23*[may fluoresce violet]	189*[may fluoresce violet]
COc1ccc(C2C3=C(CCCC3=O)N(CC(=O)O)C3=C2C(=O)CCC3)cc1Cl	130	148	105	126	46*	502*
CC(C)(C)OC(=O)N(Cc1ccccc1)Cc1cccc(OCc2cccc(NC(=O)c3ccccc3)c2)c1	/	/	104	/	/	/
Cc1ccc(S(=O)(=O)N2CCOCC2)cc1C(=O)OCC(=O)NC1CCCC(C)C1C (configuration not stated)	95	100	93	98	98	95
O=C(CCS(=O)(=O)Cc1ccccc1F)NCCc1ccc(Cl)cc1	150*	162*	92	/	57	518*
CC(=O)NC1C(OCc2ccccc2)OC2COC(C)(C)OC2C1O (configuration not stated)	104	105	102	112	99	106
C/C(=N\OC(=O)c1cccc(C(F)(F)F)c1)c1sc(-c2ccccc2)nc1C	103	97	78*	103	100	98
COC(=O)CCC(=O)OC1(C)C(=O)C2=CN(C(CO)CO)C(c3ccc(OC)cc3)=CC2=C(Br)C1=O (configuration not stated)	88	102	/	98	100	103
CCOc1ccc(-c2nc(N)ncc2Oc2cccc(OC)c2)c(O)c1	98	107	101	117	102	117
O=C(N/N=C/c1ccccc1)c1ccc(N2CCCC2=O)cc1	95	100	/	108	99	113
Cc1[nH]c2ccccc2c1/C=N/NC(=O)c1cccc(F)c1	89	94	93	110	98	92
CC(=O)NC(CC(C)C)C(=O)O (configuration not stated)	/	/	102	/	/	/
